Experimental data published in PubChem BioAssay (NCATS).
Results filed as inconclusive are left out. Activity calls are given as the source filed them. Unless noted, calls come from the whole dose curve; as a rule, active = well fitted curve in the direction sought with a large enough effect; inconclusive = small, poorly fitted or top-dose-only effect, or another doubt; inactive = no such curve, though single readings can be large; an effect the other way counts as inactive or inconclusive.

Key:
[1] = target: Lysosomal acid glucosylceramidase (Homo sapiens) (UniProt P04062); test: Glucocerebrosidase-p2 (AID 348; in the data active = potency below about 10 µM; note: potency is the fitted concentration of half-maximal effect); settings: purified GBA, blue fluorogenic substrate, 40 min
Sequence of Lysosomal acid glucosylceramidase (Homo sapiens) (P04062 whole entry, looked up): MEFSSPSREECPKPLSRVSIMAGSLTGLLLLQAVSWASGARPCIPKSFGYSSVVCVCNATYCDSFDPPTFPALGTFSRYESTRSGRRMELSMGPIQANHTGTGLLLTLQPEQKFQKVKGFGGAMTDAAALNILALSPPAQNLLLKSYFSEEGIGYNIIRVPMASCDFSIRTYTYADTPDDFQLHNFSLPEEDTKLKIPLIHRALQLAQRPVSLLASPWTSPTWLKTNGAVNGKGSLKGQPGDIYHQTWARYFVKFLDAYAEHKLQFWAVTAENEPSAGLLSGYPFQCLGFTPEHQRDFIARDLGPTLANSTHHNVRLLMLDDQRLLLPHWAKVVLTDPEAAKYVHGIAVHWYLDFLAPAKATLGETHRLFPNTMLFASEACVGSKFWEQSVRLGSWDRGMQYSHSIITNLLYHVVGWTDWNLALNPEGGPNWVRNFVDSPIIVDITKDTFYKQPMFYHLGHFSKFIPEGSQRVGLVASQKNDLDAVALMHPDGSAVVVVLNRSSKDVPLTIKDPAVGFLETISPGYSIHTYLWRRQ
Procedure, shortened: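 Normal human glucocerebrosidase (0.2 nM) with blue fluorogenic substrate (80 uM final) in citrate/phosphate pH 5.9 with 10mM sodium taurocholate, 0.01% tween-20; 40 min RT, NaOH/glycine stop; fluorescence Ex 365/Em 440; AC50 from a titration from 0.6 nM upwards.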

[2] = AP1 Signaling Pathway (AID 357; active = well fitted curve in either direction with a large enough effect, not every such curve was filed as active;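 note: ME-180 reporter cells stimulated with EGF at its EC50 level; % is set by controls: 0 for no effect and ±100 for the full control effect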); settings: ME-180 AP-1-bla reporter, EGF-induced, beta-lactamase ratio, 5 h; at 7.69 µM (top of the series) unless noted
Procedure, shortened: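 A ratiometric CCF4 readout (405 nm excitation; 460 and 530 nm emission) quantified AP-1-driven beta-lactamase in ME-180 cells after 5 h with compound and EC50 EGF; AC50 values were derived for activators and inhibitors.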

[3] = target: Cytochrome P450 1A2 (Homo sapiens) (UniProt P05177); test: p450-cyp1a2 (AID 410; calls by dose curve; note: potency is the fitted concentration of half-maximal effect); settings: recombinant CYP1A2, luciferin-ME demethylation, luminescence; series mostly up to 57 µM
Sequence of Cytochrome P450 1A2 (Homo sapiens) (P05177 whole entry, looked up): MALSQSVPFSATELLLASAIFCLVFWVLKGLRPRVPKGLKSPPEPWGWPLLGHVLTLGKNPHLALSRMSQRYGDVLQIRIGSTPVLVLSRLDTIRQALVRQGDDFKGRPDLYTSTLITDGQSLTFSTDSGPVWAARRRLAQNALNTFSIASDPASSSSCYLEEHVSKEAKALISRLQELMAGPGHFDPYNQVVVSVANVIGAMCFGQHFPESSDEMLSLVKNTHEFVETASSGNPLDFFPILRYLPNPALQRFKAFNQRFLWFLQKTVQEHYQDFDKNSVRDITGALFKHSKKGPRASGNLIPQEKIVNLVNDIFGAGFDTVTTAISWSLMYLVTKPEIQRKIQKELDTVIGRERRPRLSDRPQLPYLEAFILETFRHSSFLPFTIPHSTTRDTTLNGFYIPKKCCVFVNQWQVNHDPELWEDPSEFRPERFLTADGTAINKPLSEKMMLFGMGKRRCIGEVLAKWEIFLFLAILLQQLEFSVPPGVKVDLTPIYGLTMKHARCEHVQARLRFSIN
Procedure, shortened: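 20nM CYP1A2, 100uM Luciferin-ME (=Km), 100mM KPO4; cpd 10 min RT; +NADPH regen, 60 min RT; stop/detect 20 min; luminescence. Normalized to furafylline 57 uM = full inhibition.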

[4] = NFAT Signaling Pathway (AID 444; active = well fitted curve in either direction with a large enough effect, not every such curve was filed as active;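 note: carbachol stimulus at about its EC50 of 1 µM final; % is set by controls: 0 for no effect and ±100 for the full control effect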); settings: Jurkat NFAT-bla M1, carbachol, beta-lactamase ratio, 5 h; at 7.69 µM (top of the series) unless noted
Procedure, shortened: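 Jurkat cells with NFAT-driven β-lactamase reporter and co-expressed M1 receptor, stimulated with carbachol (final 1 uM, ~EC50), compound titration, 5 h at 37 °C. CCF4 loaded 1 h at RT; 460/530 nm ratio gave %activity and AC50.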

[5] = Stat Signaling Pathway (AID 446; active = well fitted curve in either direction with a large enough effect, not every such curve was filed as active;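 note: ME-180 cervical cancer cells given 40 pM IL-6 alongside compound; SIE-controlled beta-lactamase reporter measured as 460/530 nm FRET emission ratio; % is set by controls: 0 for no effect and ±100 for the full control effect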); settings: ME-180 SIE beta-lactamase reporter, IL-6 stimulated, 5 h; at 7.69 µM (top of the series) unless noted
Procedure, shortened: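 Emission at 460 and 530 nm (excitation 405 nm) reports SIE-controlled beta-lactamase in ME-180 cells. Cells received compound with 40 pM IL-6 for 5 hrs at 37 C; data scaled between 300 pM IL-6 and 125 nM JAK-inhibitor controls.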

[6] = target: Glucocorticoid receptor (Homo sapiens) (UniProt P04150); test: GR-GFP Redistribution (AID 450;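 active = compounds whose dose series gives a full or clear partial fitted curve of increased nuclear translocation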; note: potency is the fitted concentration of half-maximal effect); settings: U2OS GR-GFP nuclear translocation, laser cytometry, 2 h
Sequence of Glucocorticoid receptor (Homo sapiens) (P04150 whole entry, looked up, the tested form may be a part): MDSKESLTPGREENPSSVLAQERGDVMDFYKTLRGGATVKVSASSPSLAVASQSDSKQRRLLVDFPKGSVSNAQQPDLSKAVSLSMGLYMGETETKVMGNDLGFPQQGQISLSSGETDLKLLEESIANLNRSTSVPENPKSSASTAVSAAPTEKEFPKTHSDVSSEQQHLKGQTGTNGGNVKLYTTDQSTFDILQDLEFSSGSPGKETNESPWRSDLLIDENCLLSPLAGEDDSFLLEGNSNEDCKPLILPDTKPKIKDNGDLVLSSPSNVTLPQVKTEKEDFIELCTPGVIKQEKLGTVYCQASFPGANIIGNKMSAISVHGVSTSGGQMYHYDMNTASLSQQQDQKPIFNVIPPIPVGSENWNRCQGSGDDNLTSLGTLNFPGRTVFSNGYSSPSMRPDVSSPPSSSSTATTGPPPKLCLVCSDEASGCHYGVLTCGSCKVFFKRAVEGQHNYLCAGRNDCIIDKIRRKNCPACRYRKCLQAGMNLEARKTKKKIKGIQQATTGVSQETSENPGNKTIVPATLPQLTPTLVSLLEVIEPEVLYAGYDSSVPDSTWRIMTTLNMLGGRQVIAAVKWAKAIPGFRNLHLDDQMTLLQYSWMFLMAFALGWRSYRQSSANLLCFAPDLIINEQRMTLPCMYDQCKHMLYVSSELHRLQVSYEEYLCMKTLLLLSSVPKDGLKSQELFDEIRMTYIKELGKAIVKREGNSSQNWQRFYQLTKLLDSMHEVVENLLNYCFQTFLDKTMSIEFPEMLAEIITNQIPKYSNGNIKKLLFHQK

[7] = target: Glucocorticoid receptor (Homo sapiens) (UniProt P04150); test: GR-EFC Redistribution (AID 451; calls by dose curve; note: potency is the fitted concentration of half-maximal effect); settings: CHO-K1 GR-EFC translocation, beta-gal luminescence, 2 h
Procedure, shortened: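 CHO-K1 cells expressing nuclear EA and GR-ED fragments of b-gal; compounds titrated up to 46 uM final, 2 h at 37 C. GR nuclear translocation read as complemented b-gal luminescence after 1 h RT detection.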

[8] = target: Mitogen-activated protein kinase 10 (Mus musculus) (UniProt Q61831); test: JNK3 AlphaScreen Assay (AID 530; active = well fitted curve in either direction with a large enough effect, not every such curve was filed as active;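 note: kinase came from lysate of stimulated human HepG2 cells; signal reports phosphorylation of biotinylated GST-cJun 1-79 at Ser73 with 10 µM ATP; % is set by controls: 0 for no effect and ±100 for the full control effect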); settings: JNK3 lysate, c-Jun phosphorylation; series mostly up to 57.1 µM
Procedure, shortened: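 HepG2 lysate (IL-1b/TNFa pre-activated) + biotin-GST-cJun 1-79 + anti-pSer73 cJun; cpd titration, 15 min RT; ATP 10 uM start; Tris pH 7.6, MgCl2, DTT, vanadate; beads in EDTA buffer; AlphaScreen.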

[9] = target: 3',5'-cyclic-AMP phosphodiesterase 4B (Homo sapiens) (UniProt Q07343); test: qHTS Assay for Inhibitors of PDE-IV (AID 607; active = well fitted activation curve with a large enough effect in the main read-out, with a control signal flat, not every such curve was filed as active; note: % of control where 0% means no effect); settings: HEK293 ACTOne CNG channel cells, membrane potential fluorescence; series mostly up to 22.9 µM
Sequence of 3',5'-cyclic-AMP phosphodiesterase 4B (Homo sapiens) (Q07343 whole entry, looked up): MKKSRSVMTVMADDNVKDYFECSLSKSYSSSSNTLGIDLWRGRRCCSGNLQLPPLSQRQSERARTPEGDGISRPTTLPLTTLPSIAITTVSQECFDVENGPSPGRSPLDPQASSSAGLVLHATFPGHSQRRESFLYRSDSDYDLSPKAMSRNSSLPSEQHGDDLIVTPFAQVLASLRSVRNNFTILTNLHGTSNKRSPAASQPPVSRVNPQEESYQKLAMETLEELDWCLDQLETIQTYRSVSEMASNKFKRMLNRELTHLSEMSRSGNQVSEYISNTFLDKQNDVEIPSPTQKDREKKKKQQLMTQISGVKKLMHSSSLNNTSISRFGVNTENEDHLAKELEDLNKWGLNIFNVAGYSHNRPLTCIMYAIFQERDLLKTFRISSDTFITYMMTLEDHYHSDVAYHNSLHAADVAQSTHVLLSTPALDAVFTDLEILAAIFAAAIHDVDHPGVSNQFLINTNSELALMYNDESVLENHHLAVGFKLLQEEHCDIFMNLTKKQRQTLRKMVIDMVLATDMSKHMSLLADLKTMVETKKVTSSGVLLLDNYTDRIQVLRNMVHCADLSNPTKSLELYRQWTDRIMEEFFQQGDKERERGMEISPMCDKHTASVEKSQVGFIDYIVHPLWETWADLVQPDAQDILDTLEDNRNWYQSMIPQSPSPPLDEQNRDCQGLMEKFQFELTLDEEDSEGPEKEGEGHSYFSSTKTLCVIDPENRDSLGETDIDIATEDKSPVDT
Procedure, shortened: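 The readout is membrane depolarisation from a cAMP-sensing CNG channel, detected with a potential dye at ex 535/em 590. Cells were HEK293-derived (endogenous PDE-IV) at 1000 cells/well, titrated up to 22.9 uM final.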

[10] = target: Cytochrome P450 3A4 (Homo sapiens) (UniProt P08684); test: qHTS Assay for Activators of Cytochrome P450 3A4 (AID 885); settings: recombinant CYP3A4, Luciferin-PPXE luminescence, 60 min; series mostly up to 57.1 µM; note: nearly all actives have a fitted effect of over 65% in size
Sequence of Cytochrome P450 3A4 (Homo sapiens) (P08684 whole entry, looked up): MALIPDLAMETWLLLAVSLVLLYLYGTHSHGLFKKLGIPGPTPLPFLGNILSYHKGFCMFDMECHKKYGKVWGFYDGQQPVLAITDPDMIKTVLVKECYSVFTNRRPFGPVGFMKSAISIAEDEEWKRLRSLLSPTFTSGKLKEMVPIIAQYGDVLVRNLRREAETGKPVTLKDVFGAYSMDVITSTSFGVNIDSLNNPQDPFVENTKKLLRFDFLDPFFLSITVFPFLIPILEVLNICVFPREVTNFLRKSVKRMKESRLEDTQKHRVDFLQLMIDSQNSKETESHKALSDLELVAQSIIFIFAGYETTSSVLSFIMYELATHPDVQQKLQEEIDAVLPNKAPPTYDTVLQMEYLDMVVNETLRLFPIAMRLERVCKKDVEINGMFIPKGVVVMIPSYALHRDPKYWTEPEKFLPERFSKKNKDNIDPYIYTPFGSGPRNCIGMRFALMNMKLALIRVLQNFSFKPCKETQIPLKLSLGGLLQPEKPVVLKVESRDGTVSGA
Procedure, shortened: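 Activators are scored by enhanced luminescence from CYP3A4 conversion of luciferin-PPXE (25uM, equal to KM) to luciferin, after 60 min at RT with an NADPH-regenerating system.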

[11] = qHTS Assay for Lipid Storage Modulators (AID 1519; calls by dose curve); settings: Drosophila S3 cells, BODIPY lipid droplet/cell ratio, laser cytometry, cells loaded with oleic acid; for activity change, negative = inhibition: at 57.5 µM (top of the series)
Procedure, shortened: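 Cells seeded at 5,000 per well were treated with compounds over a concentration series and loaded with oleic acid (400 uM, as added). Lipid droplet fluorescence (488 nm excitation, 500-530 nm channel) was read by laser-scanning cytometry and normalized to 20 uM Triacsin C.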

[12] = target: Dual specificity protein kinase CLK4 (Homo sapiens) (UniProt Q9HAZ1); test: qHTS Assay for Inhibitors of CDC-like Kinase 4 (Kinase-Glo Assay) (AID 1770); settings: recombinant Clk4, Kinase-Glo ATP depletion luminescence; series mostly up to 66.7 µM; note: nearly all actives have a fitted effect of over 65% in size; note: potency is the fitted concentration of half-maximal effect
Sequence of Dual specificity protein kinase CLK4 (Homo sapiens) (Q9HAZ1 whole entry, looked up): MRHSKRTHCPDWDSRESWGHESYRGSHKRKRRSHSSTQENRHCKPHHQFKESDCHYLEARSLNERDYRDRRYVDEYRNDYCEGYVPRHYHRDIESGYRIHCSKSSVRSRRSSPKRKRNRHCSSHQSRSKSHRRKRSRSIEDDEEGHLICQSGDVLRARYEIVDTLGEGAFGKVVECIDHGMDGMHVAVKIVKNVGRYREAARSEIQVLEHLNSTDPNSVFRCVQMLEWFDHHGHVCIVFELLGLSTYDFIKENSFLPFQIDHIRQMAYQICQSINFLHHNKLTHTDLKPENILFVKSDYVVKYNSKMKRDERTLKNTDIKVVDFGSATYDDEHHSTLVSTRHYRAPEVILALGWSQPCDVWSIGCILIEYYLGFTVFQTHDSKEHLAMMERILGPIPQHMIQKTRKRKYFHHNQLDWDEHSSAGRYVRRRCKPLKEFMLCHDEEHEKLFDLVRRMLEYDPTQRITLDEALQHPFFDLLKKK
Procedure, shortened: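 Recombinant human Clk4 (25 nM) phosphorylated RS repeat peptide (100 uM) with 1 uM ATP in Tris pH 7.5/MgCl2/EGTA/DTT/Triton buffer for 4.5 h at room temperature. Residual ATP was quantified by Kinase-Glo luciferase luminescence.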

[13] = target: Dual specificity protein kinase CLK4 (Homo sapiens) (UniProt Q9HAZ1); test: qHTS Assay for Inhibitors of CDC-like Kinase 4 (ADP-Glo Assay) (AID 1771); settings: recombinant CLK4, ADP-Glo luminescence; series mostly up to 80 µM; note: nearly all actives have a fitted effect of over 70% in size; note: potency is the fitted concentration of half-maximal effect
Procedure, shortened: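 25 nM Clk4, 100 uM RS peptide, 1 uM ATP (final); 2 mM MgCl2, 0.5 mM EGTA, 2.5 mM DTT, 0.01% Triton X-100; 1 hr RT. ADP-Glo readout: ATP depletion 45 min, conversion/luciferase 30 min, luminescence.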

[14] = target: Ubiquitin carboxyl-terminal hydrolase 1 (Homo sapiens) (UniProt O94782); test: Inhibitors of USP1/UAF1: Pilot qHTS (AID 504865); settings: purified USP1/UAF1, Ub-rhodamine cleavage fluorescence; series mostly up to 54.9 µM;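 note: rhodamine fluorescence freed from ubiquitin-rhodamine substrate followed over time; top concentration of the series differs between compounds; % is set by controls: 0 for no effect and ±100 for the full control effect; nearly all actives have a fitted effect of over 35% in size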
Sequence of Ubiquitin carboxyl-terminal hydrolase 1 (Homo sapiens) (O94782 whole entry, looked up): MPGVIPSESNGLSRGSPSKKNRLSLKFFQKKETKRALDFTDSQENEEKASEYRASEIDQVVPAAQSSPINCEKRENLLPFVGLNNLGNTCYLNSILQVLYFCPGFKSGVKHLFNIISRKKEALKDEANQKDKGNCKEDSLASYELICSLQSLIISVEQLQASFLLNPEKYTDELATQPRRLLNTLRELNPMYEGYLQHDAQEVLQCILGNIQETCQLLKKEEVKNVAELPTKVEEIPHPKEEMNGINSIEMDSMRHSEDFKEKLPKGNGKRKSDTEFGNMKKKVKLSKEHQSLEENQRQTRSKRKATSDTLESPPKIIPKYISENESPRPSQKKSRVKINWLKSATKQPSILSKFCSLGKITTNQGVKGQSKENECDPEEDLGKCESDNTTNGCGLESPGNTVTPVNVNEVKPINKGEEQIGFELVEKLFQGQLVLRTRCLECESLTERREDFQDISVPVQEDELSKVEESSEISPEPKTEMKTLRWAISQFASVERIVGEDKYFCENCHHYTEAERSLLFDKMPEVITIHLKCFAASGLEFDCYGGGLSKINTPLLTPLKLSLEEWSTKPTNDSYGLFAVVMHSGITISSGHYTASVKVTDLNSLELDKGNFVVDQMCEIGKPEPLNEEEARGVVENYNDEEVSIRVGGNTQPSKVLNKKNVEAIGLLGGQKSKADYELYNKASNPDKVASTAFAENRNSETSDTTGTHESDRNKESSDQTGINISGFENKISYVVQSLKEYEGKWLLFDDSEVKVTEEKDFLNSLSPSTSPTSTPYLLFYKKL
Procedure, shortened: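 USP1/UAF1 complex (1nM) preincubated with compound 15 min at room temperature, then Ub-Rho substrate (150nM final) added. Fluorescence read kinetically at 480/540 nm, 6 reads every 60 seconds. Buffer: 50mM HEPES pH 7.8, 0.5mM EDTA, 0.1 mg/ml BSA, 1mM TCEP, 0.01% Tween-20.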

[15] = Primary qHTS for small molecule stabilizers of the endoplasmic reticulum resident proteome: Secreted ER Calcium Modulated Protein (SERCaMP) assay (AID 1508630); settings: SH-SY5Y GLuc-SERCaMP (Gaussia luciferase released on ER calcium loss) secretion, thapsigargin, luminescence; series mostly up to 38.4 µM; note: % is set by controls: 0 for no effect and ±100 for the full control effect
Procedure, shortened: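 The SH-SY5Y reporter protocol was run at 3 concentrations up to 38.3 uM (primary) or 11 concentrations (follow-up): 16 h compound, 100 nM thapsigargin for 4 h, then extracellular luciferase luminescence.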

[16] = qHTS Assay for Identification of Small Molecule Agonists for Hypoxia Response Element Signaling Pathway (AID 914; active = well fitted activation curve with a large enough effect in the signal ratio, with a control signal flat, not every such curve was filed as active; the % refers to the signal ratio; note: % of control where 0% means no effect); settings: ME-180 (cervical carcinoma) HRE-bla reporter, beta-lactamase ratio, CoCl2, 17 h; activation: stronger effect = higher value
Procedure, shortened: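 Positive modulation of EC50 CoCl2-induced hypoxia response element signaling is measured in ME-180 cells with a beta-lactamase reporter. Compounds are titrated, incubation runs 17 hours, and %Activity derives from the blue/green ratio.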

[17] = target: Cytochrome P450 2C9 (Homo sapiens) (UniProt P11712); test: qHTS Assay for Inhibitors and Substrates of Cytochrome P450 2C9 (AID 883); settings: recombinant CYP2C9, luciferin-H luminescence, 60 min; series mostly up to 57.1 µM; note: potency is the fitted concentration of half-maximal effect; nearly all actives have a fitted effect of over 60% in size
Procedure, shortened: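 Signal: luciferase luminescence reporting luciferin produced by CYP2C9. Conditions: 10nM enzyme, Luciferin-H 100uM at KM, 25mM KPO4, 37C, 60 min NADPH-driven reaction. Reference: 57uM sulphaphenazole as 100% inhibition.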

[18] = target: Cytochrome P450 2C19 (Homo sapiens) (UniProt P33261); test: qHTS Assay for Inhibitors and Substrates of Cytochrome P450 2C19 (AID 899); settings: recombinant CYP2C19, luciferin-H EGE luminescence; series mostly up to 57.1 µM; note: potency is the fitted concentration of half-maximal effect; nearly all actives have a fitted effect of over 60% in size
Sequence of Cytochrome P450 2C19 (Homo sapiens) (P33261 whole entry, looked up): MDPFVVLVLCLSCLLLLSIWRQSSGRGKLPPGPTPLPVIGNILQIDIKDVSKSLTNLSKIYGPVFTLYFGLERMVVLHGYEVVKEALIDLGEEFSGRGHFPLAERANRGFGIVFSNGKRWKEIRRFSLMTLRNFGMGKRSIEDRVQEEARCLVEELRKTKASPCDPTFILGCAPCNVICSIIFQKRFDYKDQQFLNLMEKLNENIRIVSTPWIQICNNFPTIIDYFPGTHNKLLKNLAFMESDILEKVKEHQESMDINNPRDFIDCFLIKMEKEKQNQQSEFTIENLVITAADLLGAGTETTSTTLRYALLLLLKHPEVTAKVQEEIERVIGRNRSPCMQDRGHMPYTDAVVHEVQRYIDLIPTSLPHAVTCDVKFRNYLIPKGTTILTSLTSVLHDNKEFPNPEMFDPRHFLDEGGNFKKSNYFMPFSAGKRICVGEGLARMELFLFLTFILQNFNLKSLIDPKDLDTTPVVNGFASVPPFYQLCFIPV
Procedure, shortened: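 Signal comes from luciferase acting on luciferin released by CYP2C19-mediated hydroxylation of Luciferin-H EGE, 10uM (KM). Assay mix: 5nM enzyme, 50mM KPO4; 60 min at 37C with NADPH regeneration. Data normalized against 57uM ketoconazole.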

[19] = measured here: cell count channel max response
[20] = measured here: lipid channel max response

| Compound | Potency [1] | activity change, negative = inhibition [2] | Potency [3] | activity change, negative = inhibition [4] | activity, negative = inhibition [5] | Potency [6] | Potency [7] | outcome [8] | Potency [9] | Potency [10] | activity change, negative = inhibition [11] | max response [11, 19] | max response [11, 20] | Potency [12] | Potency [13] | Potency [14] | Potency [15] | activation [16] | Potency [17] | Potency [18] |
| --- | --- | --- | --- | --- | --- | --- | --- | --- | --- | --- | --- | --- | --- | --- | --- | --- | --- | --- | --- | --- |
| CS(=O)(=O)Nc1cccc(-c2ccc3ncnc(N4CCNCC4)c3c2)c1 | > 11.4 µM (inactive) | -1.37% (inactive) | 12.6 µM (active) | 23.1% (inactive) | -16.8% (inactive) | > 46 µM (inactive) | > 46 µM (inactive) | inactive | inactive | inactive | 5.65% (inactive) | 18.2% | 22.6% | 6.31 µM (active) | 15.8 µM (active) | inactive | inactive | – | – | – |
| COc1cccc(-c2cc(N(C)Cc3ccco3)ncn2)c1 | > 11.4 µM (inactive) | – | 0.794 µM (active) | -17.2% (inactive) | -2% (inactive) | > 46 µM (inactive) | > 46 µM (inactive) | inactive | inactive | inactive | 8.28% (inactive) | 20.9% | 28.5% | 12.6 µM (active) | 14.1 µM (active) | inactive | inactive | – | – | – |
| CCNc1ncc2ncc(=O)n(Cc3cccs3)c2n1 | > 11.4 µM (inactive) | – | 2 µM (active) | -8.48% (inactive) | -24.4% (inactive) | > 9.22 µM (inactive) | > 46 µM (inactive) | inactive | inactive | inactive | 5.21% (inactive) | 12.7% | 16.4% | 3.16 µM (active) | 5.62 µM (active) | inactive | inactive | -28.8% (inactive) | – | – |
| COc1cccc(-c2nc(NCc3ccccc3)c3ccccc3n2)c1 | – | -17.6% (inactive) | 3.16 µM (active) | 0.742% (inactive) | -12.9% (inactive) | > 46 µM (inactive) | > 46 µM (inactive) | inactive | – | inactive | -4.54% (inactive) | 10.5% | 2.86% | 6.31 µM (active) | 6.31 µM (active) | inactive | inactive | – | 1.26 µM (active) | 3.98 µM (active) |
| CC(=O)NCCNc1nc(-c2cccnc2)nc2ccccc12 | > 11.4 µM (inactive) | 5.7% (inactive) | – | 0.668% (inactive) | 1.25% (inactive) | > 46 µM (inactive) | > 46 µM (inactive) | inactive | inactive | – | 5.64% (inactive) | 21.4% | 27.2% | 25.1 µM (active) | 14.1 µM (active) | inactive | inactive | – | – | – |
| Cc1noc(C)c1-c1ccc2ncnc(N3CCN(C)CC3)c2c1 | > 11.4 µM (inactive) | – | 12.6 µM (active) | – | – | > 46 µM (inactive) | > 46 µM (inactive) | inactive | – | inactive | 0.38% (inactive) | 21% | 4.95% | 10 µM (active) | 10 µM (active) | inactive | inactive | – | – | – |
| COc1ccccc1CNc1cc(-c2c(C)noc2C)ncn1 | > 11.4 µM (inactive) | 14.8% (inactive) | 5.01 µM (active) | -3.28% (inactive) | -4.72% (inactive) | > 46 µM (inactive) | > 46 µM (inactive) | inactive | inactive | inactive | 10.8% (inactive) | 30% | 41.7% | 15.8 µM (active) | 17.8 µM (active) | inactive | inactive | – | – | – |
| Clc1ccccc1-c1ccc2ncnc(N3CCNCC3)c2c1 | > 11.4 µM (inactive) | 19.1% (inactive) | 2 µM (active) | -4.54% (inactive) | 5.5% (inactive) | > 46 µM (inactive) | > 46 µM (inactive) | inactive | inactive | inactive | 5.35% (inactive) | 26.7% | 32.3% | 15.8 µM (active) | 28.2 µM (active) | inactive | inactive | – | – | – |
| COCCNc1nc(-c2ccccc2Cl)nc2ccccc12 | 11 µM (inactive) | -0.0888% (inactive) | 0.126 µM (active) | 7.18% (inactive) | -3.65% (inactive) | > 46 µM (inactive) | > 46 µM (inactive) | inactive | – | inactive | 3.23% (inactive) | 2.91% | 4.03% | 15.8 µM (active) | 8.91 µM (active) | inactive | inactive | – | – | – |
| CCNc1ncc2nc(-c3ccc(OC)cc3)c(=O)n(C[C@H]3CCCO3)c2n1 | > 11.4 µM (inactive) | -5.93% (inactive) | – | – | – | – | > 46 µM (inactive) | inactive | – | – | -3.19% (inactive) | 8.2% | 0.991% | inactive | inactive | inactive | inactive | – | – | – |
| CCNc1ncc2ncc(=O)n(CCOC)c2n1 | > 11.4 µM (inactive) | -22.6% (inactive) | – | 4.31% (inactive) | -26.5% (inactive) | > 46 µM (inactive) | > 46 µM (inactive) | inactive | inactive | – | 6.16% (inactive) | 18.7% | 22.5% | 15.8 µM (active) | 11.2 µM (active) | inactive | inactive | – | – | – |
